Source: PubChem (National Center for Advancing Translational Sciences (NCATS))
3T3 cytotox: Cytotoxic Profiling in NIH 3T3 Cell Line of Diverse Libraries Using Quantitative High-Throughput Screening; 94,000 tested, 4.3% active; NIH 3T3 viability, CellTiter-Glo ATP luminescence, 48-72 h; AID 1345082, 2018; Potency, µM (series often up to 96.7 µM), usual class: inhibitors; note: nearly all actives have a fitted effect of over 55% in size
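Mouse fibroblast NIH 3T3 cells, 400 per well, received compound via pintool and were incubated for 48 or 72 hr prior to CellTiter-Glo ATP luminescence measurement.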
SNCA expr inh: Primary qHTS assay for inhibitors of alpha-synuclein gene (SNCA) expression | HEK-293 SNCA-luciferase knock-in, luminescence, 24 h | Potency, µM (highest dose often 57.2 µM), most hits filed as inhibitors | 140,000 tested, 0.17% active | AID 1671194, 2021; note: nearly all actives have a fitted effect of over 45% in size
HEK293 tox: Cytotoxic Profiling in HEK 293 Cell Line of Diverse Libraries Using Quantitative High-Throughput Screening; Potency, µM (series often up to 115 µM), most hits filed as inhibitors; AID 1345083, 2018; HEK 293 viability, ATP luminescence (CellTiter-Glo), 48-72 h; 94,000 tested, 6.6% active; note: nearly all actives have a fitted effect of over 60% in size
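Viability of HEK 293 cells, plated at 250 cells/well, was judged by cellular ATP after compound treatment for 48 or 72 hr. Luminescence was imaged 10 min after CellTiter-Glo addition at room temperature.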
SNCA viab count: GF-AFC viability counterscreen for inhibitors of alpha-synuclein gene (SNCA) expression | HEK-293-SNCA-luc viability, GF-AFC fluorescence, 24 h | Potency, µM (doses to about 57.1 µM), actives largely listed as cytotoxic | 150,000 tested, 0.12% active | AID 1671193, 2021; note: nearly all actives have a fitted effect of over 30% in size
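Cytotoxicity counterscreen: after 24 h compound treatment of genome-edited SNCA-luciferase HEK-293 cells, live-cell protease substrate GF-AFC read by fluorescence after 30 min; activity scaled between DMSO (0%) and medium-only (-100%), curves Hill-fitted.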
hNpr1 antagonist: Natriuretic polypeptide receptor (hNpr1) antagonism - Primary qHTS; HEK293 hNpr1 GloSensor cGMP, ANP-stimulated luminescence; Potency, µM (top dose mostly 46.3 µM), hits mostly inhibitors; 76,000 tested, 1.6% active; AID 1347048, 2019; calls by dose curve; note: nearly all actives have a fitted effect of over 60% in size
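HEK293 cells stably expressing human Npr1 and cGMP GloSensor pGS-40F, loaded 2 h with 2% GloSensor reagent, given compound 30 min at room temperature. Luminescence read before and 20 min after 0.1 nM hNppA.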
FLuc inh: Firefly luciferase inhibition profiling of diverse chemical library using quantitative high-throughput screening; 76,000 tested, 2.5% active; Potency, µM (titrated, usually from 115 µM), most hits filed as inhibitors; AID 1347043, 2019; purified P. pyralis luciferase, luminescence, biochemical; Luciferin 4-monooxygenase (Photinus pyralis), P08659; note: nearly all actives have a fitted effect of over 65% in size
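Purified 10nM P. pyralis luciferase with 10uM D-luciferin and 10uM ATP in 50mM Tris acetate pH 7.5, 10mM Mg acetate, 0.01% Tween-20, 0.05% BSA. qHTS titration; luminescence read by CCD imager.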
Numbers stand for hits; - = inactive; ? = inconclusive; . = not tested or not shown; [ ] = dose if it differs, or a comment. In the library only some 7.4% were active in any assay of this set; here they are far more common. Unless noted, calls come from the whole dose curve; as a rule, active = well fitted curve in the direction sought with a large enough effect; inconclusive = small, poorly fitted or top-dose-only effect, or another doubt; inactive = no such curve, though single readings can be large; an effect the other way counts as inactive or inconclusive.

SMILES | 3T3 cytotox | SNCA expr inh | HEK293 tox | SNCA viab count | hNpr1 antagonist | FLuc inh
Cc1ccc(NC(=O)Cn2ccn3nc4c(c3c2=O)CCCC4)cc1Cl | - | - | - | - | - | -
Cc1cc(C)cc(C(=O)N2c3ccccc3CC2c2nc(C3CC3)no2)c1 (stereo not given) | ? | - | ? | - | - | -
CC(C)=CCCC1(C)/C=C/C(OC(=O)C=C(C)C)C(C)(O)/C=C/C(=O)/C(CO)=C\C1 (stereo not given) | . | . | . | 13µM | . | .
CCOCCN1C(=O)COC[C@@H]1[C@H](O)c1ccc(NC(=O)CC(C)(C)C)cc1 | - | - | - | - | - | -
COc1ccc(-c2cnc([C@@H]3COCCN3Cc3nc4ccccc4n3C)[nH]2)cc1 | ? | - | ? | - | ? | -
O=C(c1ccccc1F)N1CC2(C1)C(=O)Nc1ccccc12 | - | - | - | - | . | .
Cc1ccc(OCC(=O)N2CCC(c3noc(-c4cnccn4)n3)C2)cc1 (stereo not given) | - | - | - | - | - | -
COc1ccccc1CN(C)C1CCc2ccccc21 (stereo not given) | ? | - | ? | - | - | -
COc1ccccc1CN1CCC2(CCCN(C3CCOCC3)C2=O)C1 (stereo not given) | - | - | - | - | - | -
Cc1ccc(Nc2ccnc(N3CCC(NC(=O)c4ccc(Cl)nc4)CC3)n2)cc1 | 40µM | - | 40µM | - | . | .
CS(=O)(=O)NCCc1ccc(CC2CCN(C(=O)CC3CCCC3)CC2)cc1 | 40µM | - | ? | - | . | .
CCc1nc2c(c(-c3ccc(O)cc3)n1)CN(C(=O)C1CCCC1)CC2 | ? | - | 40µM | - | . | .
C=C[C@@]1(C)C=C2C(=O)C(O)=C3[C@](C)(C(=O)O)CC[C@@H]4C[C@]34[C@]2(O)C(=O)C1 | . | . | . | 18µM | . | .
Cc1ccc(-c2ccccc2CN2CCN(C(=O)c3ccc(F)cc3)CC2)cc1Cl | ? | - | ? | -[12.5 µM] | . | .
COc1cccc(-c2ccc(C(=O)N3CCC(NC(C)=O)CC3)cc2)c1 | ? | ? | ? | -[12.5 µM] | . | .
O=C(c1cc2n(n1)CC(c1ccc(Cl)cc1)OC2)N1CCN(c2ccccc2Cl)CC1 (stereo not given) | ? | ? | 28µM | - | - | -
O=C(NC1CCCN(c2cc(-c3ccc(Cl)cc3)[nH]n2)C1)c1ccccn1 (stereo not given) | ? | - | 44.7µM | - | - | 39.8µM
Cc1ccc(CSCC(=O)N2CCN(c3ccc(F)cc3)CC2)cc1 | . | - | . | - | . | .
Cc1cc(F)cc(CN2CCc3nc(C(=O)Nc4ccccc4)oc3CC2)c1 | 25µM | - | ? | - | 13µM | 22µM
O=C(NCc1ccco1)c1ccc(-c2ccc(N3CCCCCC3)nc2)cc1 | ? | - | 40µM | - | - | ?
O=C(Cc1ccccc1)N1C[C@@H](CO)[C@@H]2Oc3ccc(Cl)cc3[C@@H]21 | ? | . | 79.4µM | . | . | .
C=CC1(C)C=C2C(=O)CC3C(C)(C)CCCC3(C(=O)O)C2(O)CC1 (stereo not given) | . | . | . | - | . | .
Cc1cc(C)cc(NC(=O)[C@H]2CCC[C@H]2NC(=O)c2cnc(C)cn2)c1 | - | - | - | - | - | -
CN1C[C@H](NCc2cccc(Cl)c2)CCC[C@@H](C(=O)NCc2cc(F)cc(F)c2)CC1=O | ? | ? | 45µM | - | - | -
COc1ccc(CCNC(=O)c2nc3cccnc3n(CC(C)C)c2=O)cc1 | 45µM | - | ? | - | . | .
SMILES | 3T3 cytotox | SNCA expr inh | HEK293 tox | SNCA viab count | hNpr1 antagonist | FLuc inh
COc1ccc(N2Cc3c(NCC4CCCCCC4)ncnc3N(C)CC2=O)cc1 | ? | - | 79.4µM | - | - | -
COc1ccccc1C(O)c1nc(Nc2ccc(C(C)C)cc2)n[nH]1 (stereo not given) | ? | ? | 100µM | - | - | -
CN1CCN(c2nc3c(c(=O)[nH]2)CCN(Cc2ccccc2C(F)(F)F)CC3)CC1 | - | - | 79.4µM | - | - | -
Cc1ccc(C(=O)N(CC(C)C)CC2CN(C(=O)c3ccc(Cl)c(Cl)c3)CCO2)cc1 (stereo not given) | ? | - | 45µM | ? | - | -
N#Cc1cccc(CN2Cc3[nH]cnc3C[C@H]2c2nc(-c3ccccc3)no2)c1 | ? | - | 89.1µM | - | - | 63.1µM
CCOCCNC(=O)c1ccc2nnc(C3CCOCC3)n2c1 | - | . | - | . | . | .
Cc1ccc(NC(=O)N2CCC3(CC2)C(=O)N(CC(=O)N2CCCC2)CN3c2ccccc2)cc1 | ? | - | ? | - | - | 8.9µM
Cc1ccccc1Oc1c(CCC(=O)N2CCSCC2)c(C)nn1-c1ccccc1C | ? | - | ? | - | - | -
O=C(NCC1CC1)c1ccc2nccn2c1 | - | - | - | - | . | .
Cc1noc2c(NCCN(C)C)cc(-c3ccccn3)nc12 | ? | - | 79µM | - | - | -
CCN1c2cc(C(=O)Nc3ccc(OC)c(OC)c3)ccc2C(=O)N2CCCCC21 (stereo not given) | ? | - | ? | -[12.5 µM] | - | -
Cc1nn(C)c(C)c1CN(Cc1cnc(N2CCCCC2)nc1)C1CC1 | ? | - | 25.1µM | - | 12.6µM | ?
COc1ccc(-c2cc(N3CCC(NC(=O)c4cccc(C)c4)C3)n[nH]2)cc1 (stereo not given) | - | ? | ? | - | - | -
O=C(NC1CC1)c1cc2n(n1)CC(c1ccc3c(c1)OCO3)OC2 (stereo not given) | ? | ? | - | - | - | -
Cc1ccc(CN2CC[C@H](c3nc4ccc(C(F)(F)F)cc4[nH]3)C2)cc1 | 28µM | - | 40µM | ? | ? | -
Cc1ccc(-c2noc([C@@H]3Cc4nc[nH]c4CN3Cc3ccc(F)cc3)n2)cc1 | 35.5µM | ? | 89.1µM | ? | ? | 50.1µM
O=C(c1cc2ccccc2[nH]1)N1CCC2(C1)NC(=O)N(Cc1ccccc1)C2=O (stereo not given) | ? | - | ? | - | ? | ?
OCC1(Cc2ccc(F)cc2F)CCCN(c2cnc3ccccc3n2)C1 (stereo not given) | ? | ? | 39.8µM | ? | ? | -
Cc1ccc(Nc2ccnc(N3CCC(NC(=O)c4ccc(F)cc4)CC3)n2)cc1 | 35µM | - | ? | - | . | .
CC1(C)[C@H](Cc2cc(CCO)on2)C[C@@H]1NCc1ccncc1 | ? | - | ? | - | - | -
